From PubChem BioAssay (NCI)
Compounds without any hit were thinned out: in the full panel of roughly 79,000, 15% have a hit. Cut-off read from the data, not from the text of the source: active = growth inhibition above about 70%; inactive = the rest.

Legend:
[1] = NCI Yeast Anticancer Drug Screen. Data for the rad50 strain (AID 155);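 note: 0% = growth of vehicle-only cultures of the same strain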; details: S. cerevisiae rad50 strain growth inhibition; at 50.0 µM; stronger effect = higher value
Outline: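 Growth of the mutant yeast was measured after compound exposure and referenced to vehicle-treated cultures.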

[2] = NCI Yeast Anticancer Drug Screen. Data for the mec2-1 strain (AID 157); details: S. cerevisiae mec2-1 strain, at 50.0 µM, stronger effect = higher value
Outline: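 Each compound was tested on mec2-1 yeast, a strain altered in DNA damage repair or cell cycle control. Growth inhibition is reported relative to vehicle.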

[3] = NCI Yeast Anticancer Drug Screen. Data for the sgs1 mgt1 strain (AID 161);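 note: 0% = growth of cultures given vehicle only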; details: S. cerevisiae sgs1 mgt1 strain, at 50.0 µM, stronger effect = higher value
Outline: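 Read-out: growth inhibition vs vehicle controls. Cells: mutant yeast strain deficient in DNA damage repair.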

[4] = NCI Yeast Anticancer Drug Screen. Data for the cln2 rad14 strain (AID 165);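 note: 0% = growth equal to vehicle treated cultures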; details: S. cerevisiae cln2 rad14 strain, at 50.0 µM, stronger effect = higher value
Outline: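 Test compounds were added to cln2 rad14 yeast cultures; inhibition of growth was then determined by comparison with vehicle treatment.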

[5] = NCI Yeast Anticancer Drug Screen. Data for the bub3 strain (AID 167); details: S. cerevisiae bub3 mutant strain, at 50.0 µM, stronger effect = higher value
Outline: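 Whole-cell yeast assay. The mutant strain was incubated with compounds, and growth inhibition was determined by comparison with vehicle-treated cells.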

[6] = NCI Yeast Anticancer Drug Screen. Data for the mlh1 rad18 strain (AID 175); details: S. cerevisiae mlh1 rad18 strain growth inhibition; at 50.0 µM; stronger effect = higher value
Outline: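 Inhibition values reflect reduced growth of mutant yeast versus vehicle-treated controls following compound exposure; the mutations affect DNA damage repair.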

Measured: growth inhibition

CC(=O)NC1C(OC(C)=O)OC(COC(c2ccccc2)(c2ccccc2)c2ccccc2)C(O)C1OC(C)=O (stereo not drawn)
inactive: [1] 63.9% | [2] 47.5% | [3] 5% | [4] 41.2% | [5] 47.2% | [6] 44%

CC1(CBr)COC(c2ccccc2)(c2ccccc2)OC1
inactive: [1] 18.1% | [2] -2.4% | [3] 20.6% | [4] -31.4% | [5] -22.2% | [6] 28.5%

CCN(CC)CC#CCOc1ccc(/C=C/c2ccccn2)cc1
inactive: [1] 0.35% | [2] -13.4% | [3] 7.1% | [4] -14% | [5] 5.65% | [6] -21.4%

CN(C)Cc1cc(C(C)(C)CC(C)(C)C)cc(Br)c1O
inactive: [1] 33% | [2] 21.4% | [3] 30.6% | [4] 28.8% | [5] 39.7% | [6] 26.9%

CNCCCN1CCCCC1
inactive: [1] 31.8% | [2] 16% | [3] 22.4% | [4] 6.3% | [5] -4.4% | [6] 13.6%

CC1(O)C2C3C(I)C4C5C3C1C5C42 (stereo not drawn)
inactive: [1] 22.6% | [2] 9.05% | [3] 10.1% | [4] 6.7% | [5] 10.3% | [6] 17.4%

Cc1cc(/C=C2\SC(=S)NC2=O)cc(C)c1O
inactive: [1] 1.65% | [2] 0.8% | [3] 24.6% | [4] 13.1% | [5] 22.8% | [6] 13.7%

CC(=O)C1CCCC(=O)/C=C/C(=O)O1 (stereo not drawn)
inactive: [1] 3.4% | [2] -12.8% | [3] -7% | [4] 5.8% | [5] 11.5% | [6] -18%

C/C(=N\NC(=O)c1ccncc1)c1ccccc1Cl
inactive: [1] -23.3% | [2] -23.9% | [3] -16.1% | [4] -13.3% | [5] -75.8% | [6] -17.4%

C1CC2(CC3(C1)SCCS3)SCCS2
inactive: [1] -0.3% | [2] 7.2% | [3] -0.85% | [4] -12.3% | [5] 1.55% | [6] 0.05%

Cc1ccc(N=Nc2c(O)c(C(=O)O)cc3ccccc23)c(S(=O)(=O)O)c1
inactive: [1] 12.3% | [2] -8.35% | [3] -7.5% | [4] -45.2% | [5] 5.9% | [6] 26.4%

Cc1ccc(N2[C@H]3CCCN3c3ccc(C)cc3[C@@H]2C(F)(F)F)cc1
inactive: [1] 16.3% | [2] 0.8% | [3] 29.5% | [4] -2.25% | [5] -15.5% | [6] 2%

Cc1cc2oc(C)c(S(=O)(=O)NC(=O)Nc3ccc(Cl)cc3)c(=O)c2c(=O)o1
inactive: [1] -2.85% | [2] -0.45% | [3] -2.5% | [4] 3.55% | [5] 12.2% | [6] -2.8%

O=c1[nH][nH]c(=O)c2c1nc(SCc1ccc(Br)cc1)n2Cc1ccccc1
inactive: [1] 16.9% | [2] 0.3% | [3] -7.95% | [4] 1.85% | [5] -2.35% | [6] 3.8%

CCOC(=O)CCC1CCCO1 (stereo not drawn)
inactive: [1] -3.6% | [2] -19.1% | [3] -19.9% | [4] -4.8% | [5] -6.85% | [6] -1.05%

N#CCCCCCCn1cnc2c(=S)nc[nH]c21
inactive: [1] 4.9% | [2] 9.55% | [3] 17.9% | [4] -13% | [5] -4.7% | [6] 22.4%

CNC1NC(=O)c2ccccc2N1Cc1ccc(F)cc1 (stereo not drawn)
inactive: [1] 5.7% | [2] 4.5% | [3] -23.1% | [4] -19.6% | [5] -12.1% | [6] -4.25%

COc1ccccc1N(CN1C(=O)CCC1C(=O)O)C(C)=O (stereo not drawn)
inactive: [1] 9.2% | [2] 10.4% | [3] -4% | [4] 7.25% | [5] -9.1% | [6] -37.9%

CN(C)/C(=N\N=C(/c1ccc(Cl)cc1)N(C)C)c1ccc(Cl)cc1
inactive: [1] -15.8% | [2] -8.25% | [3] 1% | [4] -24.9% | [5] -11.1% | [6] -19.1%

Oc1ccccc1/C=N/c1nc(-c2ccccc2)cs1.[Co].[O-]c1ccccc1/C=N/c1nc(-c2ccccc2)cs1
inactive: [1] 19.2% | [2] 5.9% | [3] 9.8% | [4] 22.4% | [5] 5.35% | [6] 21.2%

CCCC(=O)OCCCCC1CCCO1 (stereo not drawn)
inactive: [1] 13.2% | [2] 3.6% | [3] 8.75% | [4] 14% | [5] 5.45% | [6] 11.6%

O=C1c2ccccc2-c2ccc3c4ccc5c6c(ccc(c7ccc1c2c73)c64)C(=O)c1ccccc1-5
inactive: [1] 53.2% | [2] 23.4% | [3] 36.8% | [4] 30.6% | [5] 15.2% | [6] 37.5%

COc1cc(C#N)cc(OC)c1
inactive: [1] -17.4% | [2] -16.4% | [3] -26.9% | [4] 3.6% | [5] -12.1% | [6] -5.5%

N#CC(C(=O)O)C1(C(C#N)C(=O)O)CCN(Cc2ccccc2)CC1 (stereo not drawn)
inactive: [1] -9.9% | [2] -5.1% | [3] 40.5% | [4] -21.9% | [5] -2.15% | [6] -10.1%

CCC1NC(=O)C(NC(=O)c2ncccc2O)C(C)OC(=O)C(c2ccccc2)NC(=O)C2CC(=O)CCN2C(=O)C(Cc2ccccc2)N(C)C(=O)C2CCCN2C1=O (stereo not drawn)
inactive: [1] -6.9% | [2] -32.6% | [3] -29.1% | [4] -17.4% | [5] -6.45% | [6] 0.3%

CC1(C#N)N(C(=O)c2ccccc2)c2ccccc2N1C(=O)c1ccccc1
inactive: [1] 18.6% | [2] 50.2% | [3] 46.2% | [4] 27.2% | [5] 36% | [6] 24.9%

O=C(O)CCCCCCc1ccc2ccccc2n1
inactive: [1] 16.8% | [2] 13.8% | [3] 16.5% | [4] 10% | [5] 7.05% | [6] -3.55%

NC(=O)C1=CNCCC1
inactive: [1] -1.15% | [2] -6.05% | [3] -6.35% | [4] 12.3% | [5] 10.7% | [6] 14.7%

NC(=O)NC(=O)NCc1ccccc1
inactive: [1] -1.35% | [2] 0.35% | [3] -12.8% | [4] -7.65% | [5] 6.6% | [6] -4.9%

Nc1ncnc2c1[nH]c(=S)n2C1OC(CO)C(O)C1O (stereo not drawn)
inactive: [1] 14.4% | [2] 6.3% | [3] 3.1% | [4] -12.1% | [5] 4% | [6] 0.15%

CC(=O)NC1=NC(=O)/C(=C/Cc2cccs2)N1C
inactive: [1] 6.8% | [2] 16.1% | [3] 1.55% | [4] -5.55% | [5] -23.8% | [6] -25.4%

COC[C@@H](N=CN1CCc2cc(OC)c(OC)cc2C1)C(C)(C)C
inactive: [1] -31.2% | [2] -18.2% | [3] -14.6% | [4] 13% | [5] -11.3% | [6] -17%

O=c1nc2sc3ccccc3c(=O)n2[nH]1
inactive: [1] -39.6% | [2] -42% | [3] -2.85% | [4] 6.85% | [5] -12.2% | [6] -28.8%

CCCCCCCC1CC(OCC)OC(CCCCCCC)O1 (stereo not drawn)
inactive: [1] -1.8% | [2] -15.1% | [3] -6.95% | [4] -8.2% | [5] -2.25% | [6] -18.4%

CCCOc1cc(C)c(C(=O)OC(C)CN2CCCC2)c(C)c1 (stereo not drawn)
inactive: [1] 3.5% | [2] -22.4% | [3] 15.8% | [4] -43.7% | [5] -2.1% | [6] -20.4%

Cc1ccnc(NC(=O)Nc2ccccc2Cl)c1
inactive: [1] 9.65% | [2] 8.15% | [3] 1.3% | [4] 3.15% | [5] 21% | [6] 12%

CN(C)CCCNc1ncnc2nc[nH]c12
inactive: [1] -25.8% | [2] -43.7% | [3] -31.8% | [4] -19.8% | [5] -28.4% | [6] -0.15%

N#CCCN(C1=NN(C(=O)CC(=O)Nc2ccccc2Cl)C(c2ccccc2)C1)c1ccc(Cl)cc1 (stereo not drawn)
inactive: [1] 28.4% | [2] 19.1% | [3] -10.1% | [4] 25.9% | [5] 16.1% | [6] 3.95%
